Where “and” joins values, the source holds several entries; their conditions need not be identical. Equal values may be shown once. Results filed as inconclusive are left out. Where a call stands in place of a potency, no number is given. The source holds several records for some structures; these can differ, active in one and inactive in another. Calls of active or inactive are those of the source. Calls come from the whole dose curve; as a rule, active = well fitted curve in the direction sought with a large enough effect; inconclusive = small, poorly fitted or top-dose-only effect, or another doubt; inactive = no such curve, though single readings can be large; an effect the other way counts as inactive or inconclusive.
How the values were obtained:
[1] = Viability qHTS for spleen associated tyrosine kinase inhibitor (SYKi) naive MV4-11 cells (AID 1963823); note: nearly all actives have a fitted effect of over 40% in size
How it was run: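 qHTS, SYK inhibitor-naive MV4-11; 500 cells/well; 72 hr compound exposure, 37 C; CellTiter-Glo added, 10 min RT; luminescence read.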

[2] = Viability qHTS for spleen associated tyrosine kinase inhibitor (SYKi) drug resistant MV4-11 cells (AID 1963824); note: nearly all actives have a fitted effect of over 35% in size
How it was run: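 SYK-inhibitor-resistant MV4-11 AML cells were seeded at 500 per well onto compound and cultured 72 hours (37 °C, 5% CO2). CellTiter-Glo was then added, and after 10 min at room temperature, luminescence gave viability.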

[3] = Cellular viability qHTS for adrenocortical cancer (ACC) cell line SW-13 (AID 1963989); conditions: SW-13 ACC cells viability, CellTiter-Glo, 48 h; activity (max response): stronger effect = lower value; note: nearly all actives have a fitted effect of over 65% in size;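 for activity (max response): cells grown in serum-free medium with ITS supplement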
How it was run: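 IC50 and maximal-response values come from four-parameter logistic fits of titration data. SW-13 cells in serum-free medium received compounds (up to 46 uM final) for 48 h before CellTiter-Glo luminescence.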

[4] = Cellular viability qHTS for adrenocortical cancer (ACC) cell line NCI-H295R (AID 1963990); note: nearly all actives have a fitted effect of over 60% in size
How it was run: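 Adrenocortical carcinoma cells, suspended at 300 000 cells/mL in serum-free DMEM plus ITS, rested overnight before pin transfer of compound. After two days' incubation, ATP-dependent luminescence was recorded and curve-fitted.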
Potency is the fitted concentration of half-maximal effect.

SMILES | Potency [1] | Potency [2] | activity (max response) [3] | Potency [4] | Potency [3]
O=S1(=O)OC(c2ccc(O)cc2)(c2ccc(O)cc2)c2ccccc21 | inactive | inactive | -5.64% (inactive) | inactive | 
CCN1CCN(c2cc(-c3ccc(F)cc3)c3c(n2)CCCCCC3)CC1 | inactive | inactive | -1.29% (inactive) | inactive | 
O=C1CC(c2c[nH]c3ccc(F)cc23)C(=O)N1 (stereo not given) | inactive | inactive | -18.5% (inactive) | inactive | 
CC(C)=CCC[C@](C)(O[C@@H]1O[C@H](CO[C@@H]2O[C@H](CO)[C@@H](O)[C@H](O)[C@H]2O)[C@@H](O)[C@H](O)[C@H]1O)[C@H]1CC[C@]2(C)[C@@H]1[C@H](O)C[C@@H]1[C@@]3(C)CC[C@H](O[C@@H]4O[C@H](CO)[C@@H](O)[C@H](O)[C@H]4O[C@@H]4O[C@H](CO)[C@@H](O)[C@H](O)[C@H]4O)C(C)(C)[C@@H]3CC[C@]12C | inactive | inactive | -6.63% (inactive) | inactive | 
Cc1c(C)c2c(c(C)c1OC(=O)CCC(=O)OCCO)CC[C@@](C)(CCC[C@H](C)CCC[C@H](C)CCCC(C)C)O2 | inactive | inactive |  | 13 µM (active) | 18.4 µM (active)
O=C(O)C1=CO[C@@H](O[C@@H]2O[C@H](CO)[C@@H](O)[C@H](O)[C@H]2O)[C@@H]2C(CO)=CC[C@H]12 | 10.1 µM (active) and inactive | 12.8 µM (active) and inactive | 7.35% (inactive) | inactive | 
COC1=C(OC)C(=O)C(C/C=C(\C)CC/C=C(\C)CC/C=C(\C)CC/C=C(/C)CC/C=C(\C)CC/C=C(\C)CC/C=C(\C)CC/C=C(\C)CC/C=C(\C)CCC=C(C)C)=C(C)C1=O | inactive | inactive | 3.03% (inactive) | inactive | 
CC(=O)OCC(=O)[C@@]12OC(C)(C)O[C@@H]1C[C@H]1[C@@H]3C[C@H](F)C4=CC(=O)C=C[C@]4(C)[C@@]3(F)[C@@H](O)C[C@@]12C | inactive and 93.4 nM (active) | inactive | 10.5% (inactive) and 8.23% (inactive) | inactive | 
C[C@]12CCC(=O)C=C1CC[C@@H]1[C@@H]2CC[C@@]2(C)[C@H]1CC[C@]2(O)C(=O)CO | inactive | inactive | -2.88% (inactive) | inactive | 
CCN1CCCC(OC(=O)C(c2ccccc2)c2ccccc2)C1 (stereo not given) | inactive | inactive | -12.5% (inactive) | inactive | 
c1ccc(CN(CC2=NCCN2)c2ccccc2)cc1 | inactive | inactive | 0.264% (inactive) | inactive | 
CCN(CC)CCOC(=O)C1(c2ccccc2)CCCC1 | inactive | inactive | 8.5% (inactive) | inactive | 
Nc1ncnc2c1ncn2[C@@H]1O[C@H](CO)C[C@H]1O | inactive | inactive | -9.5% (inactive) | 15.8 µM (active) | 
CN[C@H]1CC[C@@H](c2ccc(Cl)c(Cl)c2)c2ccccc21 | 6610 nM (active) | 7420 nM (active) |  | 4.61 µM (active) and 8.91 µM (active) | 20.6 µM (active) and 28.2 µM (active)
CCCCOC(=O)CC(CC(=O)OCCCC)(OC(C)=O)C(=O)OCCCC | inactive | inactive | 12.7% (inactive) | inactive | 
NC(=O)N1c2ccccc2C=Cc2ccccc21 | inactive | inactive | 8.83% (inactive) | inactive | 
CC[C@]12C=CCN3CC[C@@]4(c5cc([C@@]6(C(=O)OC)C[C@H]7C[C@@H](C(C)(F)F)CN(Cc8c6[nH]c6ccccc86)C7)c(OC)cc5N(C)[C@H]4[C@@](O)(C(=O)OC)[C@@H]1OC(C)=O)[C@@H]32 | 55.5 nM (active) | 49.4 nM (active) |  | 0.548 µM (active) | 0.123 µM (active)
Nc1c2ccccc2nc2ccccc12 | 2990 nM (active) | 3760 nM (active) |  | 7.31 µM (active) | 7.31 µM (active)
CCCc1ccc(OCC(=O)N2CCN(C(=O)COc3ccc(CCC)cc3OC)CC2)c(OC)c1 | inactive | inactive | 4.95% (inactive) | inactive | 
CC(=O)Nc1ccc(O)cc1 | inactive | inactive | -6.94% (inactive) and -15.1% (inactive) | inactive | 
C#C[C@]1(O)CC[C@H]2[C@@H]3[C@H](C)CC4=C(CCC(=O)C4)[C@H]3CC[C@@]21C | inactive | 18600 nM (active) | -17.1% (inactive) | inactive | 
CC(=O)OCC[N+](C)(C)C | inactive | inactive | 10.9% (inactive) | inactive | 
COCCOc1cnc2ccn([C@H](C)c3nnc4c(F)cc(-c5cnn(C)c5)cn34)c(=O)c2c1 | inactive | inactive | -16.1% (inactive) | inactive | 

SMILES | Potency [1] | Potency [2] | activity (max response) [3] | Potency [4] | Potency [3]
O=C(O)Cc1cccc2ccccc12 | inactive | inactive | 3.96% (inactive) and 12.8% (inactive) | inactive | 
CC[C@@H](C)Nc1cc(C(=O)NC2CC3CCC(C2)N3c2ccc(C(=O)C3CC3)cn2)c(C)cc1C(N)=O (stereo not given in full) | 41.7 nM (active) | 20.6 nM (active) |  | 0.355 µM (active) | 0.355 µM (active)
CCCCNc1ncc2c(-c3ccc(CN4CCN(C)CC4)cc3)cn(C3CCC(O)CC3)c2n1 (stereo not given) | 10.5 nM (active) | 11.6 nM (active) and 20.9 nM (active) |  | 6.31 µM (active) | 11.2 µM (active)
CN[C@H](CC(C)C)C(=O)N[C@H]1C(=O)N[C@@H](CC(N)=O)C(=O)N[C@H]2C(=O)N[C@H]3C(=O)N[C@H](C(=O)N[C@H](C(=O)O)c4cc(O)cc(O)c4-c4cc3ccc4O)[C@H](O)c3ccc(c(Cl)c3)Oc3cc2cc(c3O[C@@H]2O[C@H](CO)[C@@H](O)[C@H](O)[C@H]2O[C@H]2C[C@](C)(N)[C@H](O)[C@H](C)O2)Oc2ccc(cc2Cl)[C@H]1O | inactive | inactive | -12.5% (inactive) | inactive | 
O=C(/C=C/c1ccc(Cl)cc1)N1CCC2(CC1)CN(Cc1ccc(Cl)c(Cl)c1)C(=O)O2 | 18600 nM (active) | 11800 nM (active) | -3.3% (inactive) | inactive | 
C[C@]12C[C@H](O)[C@H]3[C@@H](CCC4=CC(=O)CC[C@@]43C)[C@@H]1CC[C@@H]2C(=O)CO | inactive | inactive | 4.71% (inactive) | inactive | 
NS(=O)(=O)c1cc2c(cc1C(F)(F)F)NCNS2(=O)=O | inactive | inactive | -4.83% (inactive) | inactive | 
CN1CCC(c2c(O)cc(O)c3c(=O)cc(-c4ccccc4Cl)oc23)C1CO (stereo not given) | 742 nM (active) | 590 nM (active) |  | 3.16 µM (active) | 3.16 µM (active)
CC[C@]1(O)C[C@@H]2CN(CCc3c([nH]c4ccccc34)[C@@](C(=O)OC)(c3cc4c(cc3OC)N(C)[C@H]3[C@@](O)(C(=O)OC)[C@H](OC(C)=O)[C@]5(CC)C=CCN6CC[C@]43[C@@H]65)C2)C1 | 211 nM (active) and 36.6 nM (active) | inactive and 94.4 nM (active) and 18.4 nM (active) |  | 116 nM (active) and 291 nM (active) | 25.9 nM (active) and 92 nM (active)
CCC(C(=O)OCCOCCN(CC)CC)c1ccccc1 (stereo not given) | inactive | inactive | -6.83% (inactive) | inactive | 
c1cc(-c2cnn3cc(-c4ccc(N5CCNCC5)cc4)cnc23)c2cccnc2c1 | 662 nM (active) | 920 nM (active) |  | 6.31 µM (active) | 22.4 µM (active)
CCCCC(=O)OCC(=O)[C@]1(O)Cc2c(O)c3c(c(O)c2[C@@H](O[C@H]2C[C@H](NC(=O)C(F)(F)F)[C@H](O)[C@H](C)O2)C1)C(=O)c1c(OC)cccc1C3=O | 148 nM (active) | 209 nM (active) |  | 3.55 µM (active) | 2.82 µM (active)
N[C@H](C(=O)O)c1ccc(O)cc1 | inactive | inactive | 5.01% (inactive) | inactive | 
CCCOc1ccc2c(c1)CC[C@@H]1[C@@H]2CC[C@]2(C)C(OC)CC[C@@H]12 (stereo not given in full) | inactive | inactive | 13.8% (inactive) | inactive | 
OC1(c2ccc(Cl)c(C(F)(F)F)c2)CCN(CCCC(c2ccc(F)cc2)c2ccc(F)cc2)CC1 | 2.66 µM (active) and 3.66 µM (active) | 2.99 µM (active) and 3.26 µM (active) |  | 3.66 µM (active) | 4.11 µM (active)
C/C=C/c1ccc(O)c(OC)c1 | inactive | inactive | 1.66% (inactive) | inactive | 
COc1ccc2cc(OCC3(C(=O)O)CN(C(=O)c4ccc(F)cc4)C3)ccc2c1 | inactive | inactive | -4.74% (inactive) | inactive | 
O=C(OCC1(COC(=O)c2cccnc2)CCCC(COC(=O)c2cccnc2)(COC(=O)c2cccnc2)C1O)c1cccnc1 | inactive | inactive | 7.27% (inactive) | inactive | 
O=S(=O)(O)c1cc(I)c(O)c2ncccc12 | 15 nM (active) | inactive | 0.547% (inactive) | inactive | 
CC(=O)N(c1onc(C)c1C)S(=O)(=O)c1ccc(N)cc1 | inactive | inactive | 0.743% (inactive) | inactive | 
C/C=C/c1ccc(OC)cc1 | inactive | inactive | 7.49% (inactive) | inactive | 
O=C(O)c1ccccc1S | inactive | inactive | 5.53% (inactive) | inactive | 

From PubChem BioAssay (NCATS)
